Shown are actives, neighbours in structure and some others; about 3.3% of the full set was active somewhere.
BoNT F protease: BoNT F light chain protease inhibition; Multiplex microsphere protease cleavage assay, flow cytometry; inhibition, % at 10 µM; actives 0.22% (n = 360,000); in the data active = inhibition above about 35%, passing the limit was not always enough; inconclusive = no clear call, values can overlap the other calls; note: plate controls were buffer without enzyme for full effect and enzyme alone for no effect
PriA SSB inh: K. pneumoniae PriA-SSBct interaction inhibition | actives 0.6% (n = 430,000) | AID 1272365 | AlphaScreen SSBct-PriA binding, biotinylated peptide | inhibition, % at 33 µM; in the data active = inhibition mostly above about 37%, no sharp cut-off; inactive = mostly below about 20%;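 note: plate controls were negative control peptide for no effect and reference peptide for full effect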
BoNT-A LC inh2: blocks Botulinum neurotoxin A light chain protease; multiplex microsphere protease substrate cleavage, flow cytometry; inhibition, % at 10 µM; actives 0.17% (n = 360,000); note: plate controls were buffer without enzyme for full effect and enzyme alone for no effect
Anthrax LF inh2: anthrax lethal factor protease inhibition | P15917 | actives 0.12% (n = 360,000) | multiplex microsphere protease cleavage assay, LF | inhibition, % at 10 µM | AID 588501; note: plate controls were buffer without enzyme for full effect and enzyme alone for no effect
MazEF act: activators of E. coli MazEF toxin-antitoxin RNase | FAM/BHQ RNA-DNA oligo cleavage fluorescence, 5 h | activation, % at 20 µM | actives 0.32% (n = 350,000) | P0AE70; in the data active = activation above about 50%
Target sequence (P0AE70 whole entry, looked up): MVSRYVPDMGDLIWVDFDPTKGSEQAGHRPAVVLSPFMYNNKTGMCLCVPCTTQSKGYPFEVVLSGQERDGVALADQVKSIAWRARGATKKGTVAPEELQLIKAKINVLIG
Bead autofluor: flagged as autofluorescent in microsphere protease counterscreen; compound autofluorescence counterscreen, microsphere flow cytometry; hits give high values; fluorescence intensity (test concentration not listed); actives 3.1% (n = 360,000); AID 624483; in the data active = fluorescence intensity above about 16000; inconclusive = no clear call, values can overlap the other calls
Active calls of the source: *; u = inconclusive; x = no result given; ! = not active in a repeat. Cut-off read from the data, not from the text of the source, unless noted: active = inhibition above about 30%; inconclusive = no clear call, values can overlap the other calls; inactive = below that.

SMILES	BoNT F protease	PriA SSB inh	BoNT-A LC inh2	Anthrax LF inh2	MazEF act	Bead autofluor
CCN(CC)CCCN=Cc1c(O)n(CCc2ccc(OC)c(OC)c2)c(=O)[nH]c1=O	-0.1	-8.8	u	-0.1	0.2	21750*
COc1cc(/C=C(\C#N)c2nc3ccccc3[nH]2)ccc1OC(=O)c1ccco1	2.8	-7.0	0.9	-0.8	56.5*	2624
O=c1c2ccccc2cnn1-c1ccc2ccccc2c1	-10.5	-25.4	-8.8	-1.8	3.0	23123*
O=C1CCCN1c1ccc(Cn2cccc(S(=O)(=O)N3CCCC3)c2=O)cc1	x	-17.0	x	x	x	x
Cc1[nH]c2ccccc2c1C(=O)/C=C\c1ccccc1Cl	-17.7	-3.3	-0.5	-1.1	2.5	2534
CCC(C)n1c(NC(=O)c2ccccc2)c(C#N)c2nc3ccccc3nc21 (configuration not stated)	13.1	57.5*	27.2	16.2	3.5	7113
COc1cccc(/C=N/Nc2ncnc(N)c2[N+](=O)[O-])c1OC	8.2	x	4.7	1.9	5.4	21088*
CCOC(=O)c1c(-c2ccccc2)oc2ccc(O)c(CN(C)C)c12	-12.4	-6.7	1.1	-0.8	12.5	8808
C=CCn1c(COC)nnc1SCC(=O)c1ccc(F)cc1	-2.4	-6.0	u	-3.5	0.2	16919*
Cc1cc(=O)n(CC(=O)NCc2ccccc2Cl)c(N)n1	x	-13.0	x	x	x	x
O=c1[nH]c(N/N=C\c2ccc(F)cc2)nc2ccccc12	-1.3	x	-0.3	-1.0	55.8*	2006
Nc1nnc(SCC(=O)NC23CC4CC(CC(C4)C2)C3)s1	-1.4	-12.4	-1.0	-4.4	-3.7	21047*
CC(NC(=O)/C(C#N)=C1\N=C(NC(=O)c2cccs2)c2ccccc21)c1ccccc1 (configuration not stated)	9.3	1.1	30.0*	14.9	-2.6	6060
COc1ccc2nc(Nc3nc(CSc4ccc(C)cc4)cc(=O)[nH]3)nc(C)c2c1	0.8	-12.3	0.2	-9.3	-223.7	3772
CCC(=NNc1cccc(Cl)c1)c1cnnc(SC)n1	x	0.3	x	x	x	x
Cc1ccc(CC(CC(=O)O)C(=O)NCC23CC4CC(CC(C4)C2)C3)cc1 (configuration not stated)	-10.9	-6.8	-0.3	-5.5	-0.4	5031
CN(C)/C=N/c1ncc(C(=O)c2ccc3ccccc3c2)s1	2.2	x	1.3	4.4	1.8	23850*
COc1cc(C(C(=O)NC2CCCCC2)N(C(=O)Cc2c[nH]c3ccccc23)c2ccccc2C)cc(OC)c1OC (configuration not stated)	-3.8	11.2	-0.1	-1.7	-5.7	2433
COc1ccccc1-c1cn2nnc(C(=O)NCc3c(C)noc3C)c2c(=O)[nH]1	x	25.0*	x	x	x	x
Nn1c(SCc2cccc3ccccc23)nnc1-c1ccco1	1.8	15.3	-0.2	-2.3	2.6	22596*
O=[N+]([O-])c1cc(F)c(N2CCc3ccccc3C2)cc1N1CCCC1	x	52.4	x	x	x	x
Cc1ccccc1NC(=O)c1cccc(N2C(=O)C3CCC(C)CC3C2=O)c1 (configuration not stated)	7.5	-16.2	3.2	-13.2	2.2	3209
CC1Cc2cc(/C(O)=C3/C(=O)C(=O)N(CCCn4ccnc4)C3c3cccnc3)ccc2O1 (configuration not stated)	-5.0	x	-2.9	-4.3	-2.7	17226*
C=CCn1c(O)c(C(CC)=NCCN2CCOCC2)c(=O)[nH]c1=O	10.3	-5.6	5.0	-1.9	-3.6	19747*
COc1nn(C)cc1C(=O)NCc1cc(C2CC2)n(C2CCCC2)n1	x	0.0	x	x	x	x
SMILES	BoNT F protease	PriA SSB inh	BoNT-A LC inh2	Anthrax LF inh2	MazEF act	Bead autofluor
O=S(=O)(NCc1ccccc1-c1ccsc1)c1ccc(Cl)s1	x	-15.0	x	x	x	x
O=C(c1cccs1)N(Cc1cccc(Cl)c1)C1CCS(=O)(=O)C1 (configuration not stated)	-3.0	-15.1	u	-0.5	-0.2	21176*
CCC(=NNC(=O)c1ccc(Br)cc1)c1ccccc1	x	-15.1	x	x	x	x
O=C(/C=C/c1ccc(Cl)c(Cl)c1)NCc1ccco1	35.3*	4.6	2.6	1.7	-2.4	2025
O=[N+]([O-])/C=C\c1ccc(N2CCOCC2)cc1	2.5	-6.3	5.1	7.7	-9.2	4786
CCCCn1c(NC(=O)c2ccccc2)c(C#N)c2nc3ccccc3nc21	-0.2	56.2*	7.6	-4.2	-12.5	5517
CS(=O)(=O)N(CC(=O)NCCc1ccccc1)C1CCCCC1	6.8	-0.2	4.8	0.3	-3.2	18975*
Cn1c(=NC(=O)c2ccco2)sc2cc3c(cc21)OCCO3	x	-12.0	x	x	x	x
CCOC(=O)Nc1ccc(S(=O)(=O)Nc2nccc(C)n2)cc1	u	4.9	u	u	1.8	u
O=C(NCCCn1ccnc1)Nc1cccc(I)c1	x	26.5	x	x	x	x
COc1ccc(-c2c(C(=O)O)nc3ccccc3c2C(=O)O)cc1	-0.4	6.5	0.5	-3.0	0.6	16308*
CCC1Oc2ccc(C)cc2N(CC(=O)NCCCN2CCOCC2)C1=O (configuration not stated)	8.9	-2.6	1.4	2.0	1.7	4883
Cc1cccc(CCNc2nc3ccc(C)cc3n3cnnc23)c1	2.2	-4.2	-3.5	1.0	16.4	3856
CC(=NNC(=S)N(Cc1ccccn1)Cc1ccccn1)c1cnccn1	44.9*	94.5*	16.3	40.0*	0.3	4053
COc1ccc(OC)c(S(=O)(=O)NCCCn2ncccc2=O)c1	x	-20.0	x	x	x	x
Cc1ccc2c(=O)c(S(=O)(=O)c3ccccc3)cn(CC(=O)N3CCc4ccccc4C3)c2n1	x	7.0	x	x	x	x
COC(=O)/C=C1\C(=O)N(c2nc3ccccc3s2)C(=S)N1c1ccc(F)cc1	2.3	-7.6	1.8	-0.6	57.7*	15862
O=C(Cn1nc(-c2ccco2)ccc1=O)Nc1cccc([N+](=O)[O-])c1	x	18.0	x	x	x	x
O=c1[nH]c(=S)[nH]c2c1cnn2-c1ccc(Cl)cc1	x	-6.0	x	x	x	x
COc1cccc(NC(=O)N2CCN(C(=O)C(Cc3ccc(OC)c(OC)c3)NC(C)=O)CC2)c1 (configuration not stated)	13.1	-1.4	u	-7.3	12.7	18405*
CC(Cc1ccoc1)NS(=O)(=O)Cc1cccc(F)c1 (configuration not stated)	x	0.0	x	x	x	x
Cc1ccc(S(=O)(=O)N2CCN(CC(=O)NC(=O)NCc3ccccc3)CC2)cc1C	-12.1	-7.5	0.2	-7.2	95.0*	3972
CCCN1CCCc2cc(CCNC(=O)c3cccc(OC)c3)ccc21	x	61.0*	x	x	x	x
O=S(=O)(NCc1cnn2ccccc12)c1ccc2c(c1)OCCO2	x	-2.0	x	x	x	x
C=CCN1C(=O)S/C(=C\c2ccc(N3CCOCC3)cc2C)C1=O	-0.8	-14.6	0.5	-0.5	103.4*	7105
O=C(Nc1ccc(Nc2ccc(-n3cccn3)nn2)cc1)c1ccccc1C(F)(F)F	x	5.0	x	x	x	x
CSc1cccc(C(=O)N2CC(n3cc(COc4ccccc4)nn3)C2)c1	x	-18.0	x	x	x	x
CN1CCN(S(=O)(=O)c2ccc(NC(=O)c3ccccc3Cl)cc2)CC1	x	-7.7	x	x	3.0	x
CCc1nnc(NC(=O)CSc2nc3ccccc3s2)s1	-8.1	-5.4	1.2	-2.4	4.9	3429
